Experimental data taken from PMC12136788.
Substitutions are numbered along the chain they refer to. The full ranking holds about 24,000 sequences; the median of “enrichment r” is about 0.99, and the highest 2% start at about 3.7. Many of the other results were omitted from the sample, so the highest values are more common in it than they were.

B1: chr7:118222036:118222037:-_ENSMUSG00000005610_ENSMUST00000162415|mus_mus|FALSE|FALSE (ssRNA)
RNA: GGGAGUUCUACAGUCCGACGAUCAUCAAAGUUUGGUGCAUCUUCUGCCAAUCGCAGACAUAGCUGAGCAUACAGCGAGCUAUACUUUGGCUCUUCUAAGGCUUUGUCCACAAUCAGCAGUAUGACCCCUUUAAGGAUGAGUUUCAACAGAGGAUUGAGCAUCA
B2: chr15:25293464:25293465:-_ENSMUSG00000045763_ENSMUST00000058845|mus_hu|motif|central (ssRNA)
RNA: GGGAGUUCUACAGUCCGACGAUCAAAAAUAUCUGGAGAGGAAGAAUGGAGGAUUGGCAUUGAGAUCCAUGUGGACAAGCGGAGUGGGCUCUGUCUGAAAGCUGGCAUUCAUCCACAACAUUAAAAAAAUAUCAAAAUAAGAAACAACAGAGGAUUGAGCAUCA
B3: chr15:25293464:25293465:-_ENSMUSG00000045763_ENSMUST00000058845|mus_hu|FALSE|FALSE (ssRNA)
RNA: B2 RNA with G80U, G81A
B4: chr15:25293464:25293465:-_ENSMUSG00000045763_ENSMUST00000058845|mus_mus|motif|central (ssRNA)
RNA: GGGAGUUCUACAGUCCGACGAUCAAAAAUAUCUGGAGAGGAAAAAUGGAGGGUUGGCAUUGAGAUACAUGUGGACAAGCGGAGUGGGCUCCGUCUGAAAGUUGGCAUUCAUCCACGAACGUUUAAAAAAAUACCAAAAAAAUUCAACAGAGGAUUGAGCAUCA
B5: chr18:38477064:38477065:+_ENSMUSG00000060450_ENSMUST00000072376|mus_hu|motif|central (ssRNA)
RNA: GGGAGUUCUACAGUCCGACGAUCUGCAGAUAUAAUUCAAGAACAUUCAGCUUGGGAAUAUAUUAAGCUUUCUCCGGUUCCAGCAGAGGAAAUAAAAACAUGUGUUCCUGGAAUUAAUAUUAAAAUCAUCCUUACAAACAGAAGCAACAGAGGAUUGAGCAUCA
B6: chr9:122046571:122046572:+_ENSMUSG00000038145_ENSMUST00000120173|mus_mus|FALSE|FALSE (ssRNA)
RNA: GGGAGUUCUACAGUCCGACGAUCCUGAAAUUUGUUGCUGAAGCCAAAGUCUGUCAACUUCACAAGACCUUGUUUUUCAAAAAAGACUACAUUCUCUGGUUUCAAGUCUCUGUGGACCACAUGGAGUUUAUGGCAAUAAGAUAUCAACAGAGGAUUGAGCAUCA
B7: chr1:46159212:46159213:+_ENSG00000159596_ENST00000372025|hu_mus|hu_hu_hu_mus_True|38_58 (ssRNA)
RNA: GGGAGUUCUACAGUCCGACGAUCUCUGAUCCCUCCCAAGAAAGCUAGGAAACCGGCUCCAUAAGCCAUCUGAGUGAAAGCUAAUAUGGGGAUAUAAGUUUUUGUCAUUACCAUGAGAAGUGGGGGAGCAGUAAAGGGGAUUAACAACAGAGGAUUGAGCAUCA
B8: chr5:128448638:128448639:+_ENSG00000066583_ENST00000173527|hu_mus|hu_hu_hu_mus_False|8_98 (ssRNA)
RNA: GGGAGUUCUACAGUCCGACGAUCGGCACUCGCCUUAAUUAGAUUCUGAAUUUCCUUGAACUUCGGGUGGUCUUUGUCAGCCACCAGCUGUAGGAGGACAGCCUCACUAGUGGUCACGAUGAUCCCAGUUCGAGCGAGACGCUCCAACAGAGGAUUGAGCAUCA
B9: chr12:39763582:39763583:-_ENSG00000139116_ENST00000544797|hu_mus|hu_hu_hu_mus_False|1_28 (ssRNA)
RNA: GGGAGUUCUACAGUCCGACGAUCCUCUAGGAACUGGGCAUUCACUUUGAAUUCAGGAGGGGGCAGCCCGUUUUUAAUCGCUGAGGUCUUUUUCUCAUCAAUACUCUUAAAAAGGUGUCUAACAGCACGAGAGAUGAUACCCAGCAACAGAGGAUUGAGCAUCA
B10: chr1:153198750:153198751:+_ENSMUSG00000023150_ENSMUST00000023918|perfect_dup|FALSE|FALSE (ssRNA)
RNA: GGGAGUUCUACAGUCCGACGAUCUUCUGGAUUGAGAUCAUCAAAUUUAACGUGAGAAAUUCCAUGAGGAUCACUAUCACUAUUAAAGAUUUCAAAUAAAUAGGGACUGCAGCAAGCUAGCACUGCUCUGUGUGCUAACAUUUCCAACAGAGGAUUGAGCAUCA
B11: chr2:48034705:48034706:-_ENSG00000138081_ENST00000403359|hu_hu|FALSE|FALSE (ssRNA)
RNA: GGGAGUUCUACAGUCCGACGAUCCAUAGAAAGAACGUACAUACUGGGACAUGAGUACAGUUACAGCAAGUCUAGGUGUGCUAACAAAACAGGGCACAUUCAAGUACAGUAAGAUUUUGCUUGAAAUUAAAAACAAACUACAUGCAACAGAGGAUUGAGCAUCA
B12: chr15:74751088:74751089:-_ENSG00000138629_ENST00000361351|perfect_dup|FALSE|FALSE (ssRNA)
RNA: GGGAGUUCUACAGUCCGACGAUCCGGGUCUGGAACAGAUUCCUGGAGCUUGCCAGCAAUAAGCUGCUUCAGAAAUGAAAUGCUAUAGCCCCCUAGGGAAUAUUCUCCCAGUUCUGUCUCUGGCAACUGAAGAAUAGAUUUUGGCAACAGAGGAUUGAGCAUCA
B13: chr1:153198750:153198751:+_ENSMUSG00000023150_ENSMUST00000023918|perfect_dup|FALSE|FALSE (ssRNA)
RNA: GGGAGUUCUACAGUCCGACGAUCUUCUGGAUUGAGAUCAUCCAACUUCACAUGAGAAACUCCAUGAGGGUCACUGUCACUAUUGAAGAUUUCAAAUAGAUAGGGGCUACAGCAAGCCAGGACUGCCCUGUGUGCUAGCAUCUCCAACAGAGGAUUGAGCAUCA
B14: chr3:100366718:100366719:-_ENSMUSG00000008763_ENSMUST00000008907|mus_hu|FALSE|FALSE (ssRNA)
RNA: GGGAGUUCUACAGUCCGACGAUCAUUCUUAAAGAAAAAUCUAUUAUCUGUUAGCAUGAUUGGAGCACUGCAAUGUAUAUGCUAGUAAUAUGGUGUGUAAUUUCACAAGCAAUUUUAUGAGUUCUGCAAUUGCUAGGCUCAAACCAACAGAGGAUUGAGCAUCA
B15: chr8:86505109:86505110:+_ENSMUSG00000005469_ENSMUST00000005606|mus_mus|motif|central (ssRNA)
RNA: GGGAGUUCUACAGUCCGACGAUCCUUGUGCUUCACCAGCAUCACUCGCCCAAAGGAGCCGGUGCCAAGGGUCUUGAUUCGGUCAAACUGAUCCAACUGGGCUGUAUUCUGAGAAGGGGUCUCCCAUUUUUUCAGGAAAUCUUCCAACAGAGGAUUGAGCAUCA

What follows are binders tested against T1, UNK ZnF1-3 (human, UniProt Q9C0B0 31-174) (assay: nsRBNS (natural sequence RNA bind-n-seq); RBNS binding buffer (assumed for nsRBNS): 25 mM Tris pH 7.5, 150 mM KCl, 3 mM MgCl2, 0.01% Triton X-100, 500 ug/ml BSA, 20 U/ml SUPERase-In, 4 C; UNK is unkempt and MSI1 is Musashi-1; names of the RNAs are library labels; protein concentration not given here; high values mean tight binding).
T1 sequence: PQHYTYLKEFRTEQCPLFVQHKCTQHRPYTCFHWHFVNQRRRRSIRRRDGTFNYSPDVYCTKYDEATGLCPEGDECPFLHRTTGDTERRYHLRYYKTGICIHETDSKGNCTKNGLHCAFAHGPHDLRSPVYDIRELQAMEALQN

Row | Binder | binding signal [enrichment R]
1 | B1 | 0.544
2 | B2 | 8.1
3 | B3 | 15.3
4 | B4 | 3.28
5 | B5 | 2.14
6 | B6 | 0.833
7 | B7 | 1.29
8 | B8 | 0.656
9 | B9 | 1.45
10 | B10 | 5.29
11 | B11 | 1.25
12 | B12 | 1.14
13 | B13 | 5.29
14 | B14 | 0.664
15 | B15 | 1.11
